Laboratory results published in PubChem BioAssay (EPA / NIEHS).
The source made the active and inactive calls. Rule for the calls: active = hit-call score of the fitted dose curve at least 0.9, where 1 is the maximum; inactive = score below 0.9.

System: not listed separately
Experiment: ATG_SREBP_CIS: Attagene CIS-FACTORIAL HepG2 Assay for human Sterol Regulatory Element Binding (SREBP) (AID 2282962)
Conditions: HepG2 Attagene cis-factorial SREBP reporter, mRNA; actives raise or lower the signal
How it was run: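 mRNA induction of transfected cis-promoter reporters in HepG2 cells, 24 h post-dose. Detection: RT-PCR with 6-FAM-labelled products, HpaI digest, capillary electrophoresis. DMSO served as negative control and baseline.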

Row | SMILES | AC50 | outcome
1 | CCCCCCCCCCCCOCCO | 49.1 µM (active) | –
2 | CC(C)=CCC/C(C)=C/COC=O | – | inactive
3 | CCC(=O)OCCC(C)CCC=C(C)C (stereo not given) | – | inactive
4 | CCCCCCCCCCN | – | inactive
5 | O=C1C(c2[nH]c3ccc(S(=O)(=O)O)cc3c2O)=Nc2ccc(S(=O)(=O)O)cc21 | – | inactive
6 | CCCCOCCOCCOCCOCCO | – | inactive
7 | NCCCCCCN | – | inactive
8 | CC(C)(COC(=O)c1ccccc1)COC(=O)c1ccccc1 | – | inactive
9 | O=C(COc1ccc(Cl)cc1)N1CCN(Cc2ccc3c(c2)OCO3)CC1 | 27.1 µM (active) | –
10 | O=CCCc1ccccc1 | – | inactive
11 | CCCCCCCCC=O | – | inactive
12 | C=C(C)C(=O)Nc1ccc(Cl)c(Cl)c1 | – | inactive
13 | C=C(C)[C@@H]1CC[C@@H](C)C[C@@H]1O | – | inactive
14 | OC[C@H]1O[C@H](O[C@]2(CCl)O[C@H](CCl)[C@@H](O)[C@@H]2O)[C@H](O)[C@@H](O)[C@H]1Cl | – | inactive
15 | O=c1[nH]c(=O)n([C@H]2CCCO2)cc1F | – | inactive
16 | Cc1ccc(C=O)s1 | – | inactive
17 | C=O | – | inactive
18 | C=C(C)C1CCC(C)CC1O (stereo not given) | – | inactive
19 | O=S(=O)(O)NC1CCCCC1 | – | inactive
20 | CCCCCCCCCCC(CO)CCCCCCCC (stereo not given) | – | inactive
21 | C=CCOc1nc(OCC=C)nc(OCC=C)n1 | – | inactive
22 | Cc1ccc(S)cc1 | – | inactive
23 | CCCCCCOC(=O)CCCCC | – | inactive
24 | Nc1ccc(S(N)(=O)=O)cc1 | – | inactive
25 | CC(C)=CCO | – | inactive
26 | CC(=O)C(=O)O | – | inactive
27 | CC1(C)C(=O)N(Br)C(=O)N1Cl | – | inactive
28 | CCC(C)CCCC(C)(C)O (stereo not given) | – | inactive
29 | CC1(CO)CN(c2ccccc2)NC1=O (stereo not given) | – | inactive
30 | CCOC(=O)c1ccccc1OC | – | inactive

Target: Signal transducer and activator of transcription 3 (Homo sapiens) (UniProt P40763)
Sequence (P40763 whole entry, looked up): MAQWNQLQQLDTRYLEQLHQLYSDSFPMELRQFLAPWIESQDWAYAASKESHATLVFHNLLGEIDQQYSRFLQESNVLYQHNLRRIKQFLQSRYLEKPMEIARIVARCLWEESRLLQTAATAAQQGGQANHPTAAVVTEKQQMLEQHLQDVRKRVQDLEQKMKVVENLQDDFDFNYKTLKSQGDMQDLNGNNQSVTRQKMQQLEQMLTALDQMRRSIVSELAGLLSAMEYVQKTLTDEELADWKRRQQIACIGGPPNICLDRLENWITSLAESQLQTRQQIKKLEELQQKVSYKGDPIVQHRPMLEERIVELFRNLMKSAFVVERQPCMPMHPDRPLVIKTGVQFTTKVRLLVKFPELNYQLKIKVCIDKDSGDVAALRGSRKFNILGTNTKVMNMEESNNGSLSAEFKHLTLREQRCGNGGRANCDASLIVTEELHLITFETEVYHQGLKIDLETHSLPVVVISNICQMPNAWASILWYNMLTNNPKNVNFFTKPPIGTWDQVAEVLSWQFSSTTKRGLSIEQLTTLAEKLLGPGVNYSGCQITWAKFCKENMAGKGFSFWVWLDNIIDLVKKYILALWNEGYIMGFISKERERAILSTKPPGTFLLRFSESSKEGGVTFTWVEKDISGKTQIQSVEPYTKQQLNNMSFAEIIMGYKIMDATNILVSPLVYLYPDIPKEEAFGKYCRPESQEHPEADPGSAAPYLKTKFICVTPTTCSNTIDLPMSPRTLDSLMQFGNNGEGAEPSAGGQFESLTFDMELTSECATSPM
Experiment: ATG_STAT3_CIS: Attagene CIS-FACTORIAL HepG2 Assay for human Signal Transducer and Activator of Transcription 3 (STAT3) (AID 2282963)
Conditions: HepG2, Attagene cis-factorial STAT3 reporter transcription; actives raise or lower the signal
How it was run: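 Values derive from bidirectional fits relative to DMSO of reporter mRNA levels, measured by RT-PCR with capillary electrophoresis, in HepG2 cells carrying transiently transfected cis-regulated reporter units and exposed 24 h.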

Row | SMILES | outcome
31 | CCCCCCCCCCCCOCCO | inactive
32 | CC(C)=CCC/C(C)=C/COC=O | inactive
33 | CCC(=O)OCCC(C)CCC=C(C)C (stereo not given) | inactive
34 | CCCCCCCCCCN | inactive
35 | O=C1C(c2[nH]c3ccc(S(=O)(=O)O)cc3c2O)=Nc2ccc(S(=O)(=O)O)cc21 | inactive
36 | CCCCOCCOCCOCCOCCO | inactive
37 | NCCCCCCN | inactive
38 | CC(C)(COC(=O)c1ccccc1)COC(=O)c1ccccc1 | inactive
39 | O=CCCc1ccccc1 | inactive
40 | CCCCCCCCC=O | inactive
41 | C=C(C)C(=O)Nc1ccc(Cl)c(Cl)c1 | inactive
42 | C=C(C)[C@@H]1CC[C@@H](C)C[C@@H]1O | inactive
43 | OC[C@H]1O[C@H](O[C@]2(CCl)O[C@H](CCl)[C@@H](O)[C@@H]2O)[C@H](O)[C@@H](O)[C@H]1Cl | inactive
44 | O=c1[nH]c(=O)n([C@H]2CCCO2)cc1F | inactive
45 | Cc1ccc(C=O)s1 | inactive
46 | C=O | inactive
47 | O=C(O)c1cccc(C(F)(F)F)c1 | inactive
48 | Fc1c(F)c(F)c(Br)c(F)c1F | inactive

Row | SMILES | outcome
49 | C=C(C)C1CCC(C)CC1O (stereo not given) | inactive
50 | CCCCCCCCCCC(CO)CCCCCCCC (stereo not given) | inactive
51 | CO[Si](CCCn1c(=O)n(CCC[Si](OC)(OC)OC)c(=O)n(CCC[Si](OC)(OC)OC)c1=O)(OC)OC | inactive
52 | C=CCOc1nc(OCC=C)nc(OCC=C)n1 | inactive
53 | C=C(C)C(=O)O[C@H]1C[C@@H]2CC[C@@]1(C)C2(C)C | inactive
54 | Cc1ccc(S)cc1 | inactive
55 | CCCCCCOC(=O)CCCCC | inactive
56 | Nc1ccc(S(N)(=O)=O)cc1 | inactive
57 | CC(C)=CCO | inactive
58 | CCOc1ccccc1OCC | inactive
59 | CC(=O)C(=O)O | inactive
60 | CC1(C)C(=O)N(Br)C(=O)N1Cl | inactive
61 | CCC(C)CCCC(C)(C)O (stereo not given) | inactive
62 | Clc1sc(Cl)c(Cl)c1Cl | inactive
63 | CC1(CO)CN(c2ccccc2)NC1=O (stereo not given) | inactive
64 | CCOC(=O)c1ccccc1OC | inactive
65 | CCCOCC(C)O (stereo not given) | inactive
